A selection: hits, their analogues and other compounds. The true share with any hit is near 2.7%.
a7 integrin act: activators of alpha7 integrin expression for muscular dystrophy | alpha7betagal myoblasts, beta-gal FDG fluorescence, 48 h | Potency, µM (series often up to 38.3 µM), most hits filed as activators | 0.064% of 350,000 active; further: nearly all actives have a fitted effect of over 60% in size
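alpha7betagal+/- myoblasts (passage 13, 250/well) treated 48 h at 37C with compounds at 1:260 dilution of DMSO stock. Lysed, then beta-galactosidase activity read as FDG fluorescence (ex 480/em 540) after 30 min, with pre-read for autofluorescence.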
GLP1R inv ag: acts as inverse agonist at human GLP-1 receptor. P43220. AID 624417. HEK293 GLP-1R CRE-luciferase, luminescence, 24 h; GLP-1R form is constitutively active. 1.6% of 410,000 active. Potency, µM (highest dose often 38.3 µM), most hits filed as inhibitors; further: nearly all actives have a fitted effect of over 55% in size
Target sequence (P43220 whole entry, looked up): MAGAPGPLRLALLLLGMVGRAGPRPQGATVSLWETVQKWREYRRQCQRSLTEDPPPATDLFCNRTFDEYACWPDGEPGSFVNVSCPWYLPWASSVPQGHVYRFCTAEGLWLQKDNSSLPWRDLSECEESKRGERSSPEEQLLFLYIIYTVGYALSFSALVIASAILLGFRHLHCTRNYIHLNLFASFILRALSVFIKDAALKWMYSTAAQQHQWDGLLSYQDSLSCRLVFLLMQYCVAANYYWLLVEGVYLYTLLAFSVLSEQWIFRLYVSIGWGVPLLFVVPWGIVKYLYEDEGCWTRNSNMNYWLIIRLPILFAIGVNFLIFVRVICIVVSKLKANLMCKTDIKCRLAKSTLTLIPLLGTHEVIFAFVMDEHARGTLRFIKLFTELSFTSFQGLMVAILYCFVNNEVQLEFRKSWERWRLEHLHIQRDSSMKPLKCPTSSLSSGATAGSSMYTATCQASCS
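Seeding at 200 cells/uL, 12 h culture, 24 hr compound treatment, then luciferase reagent and a luminescence read; cells are HEK293 stably expressing a constitutively active GLP-1R plus cAMP-responsive luciferase.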
GLP-1R agonist: agonists of human GLP-1 receptor; HEK293 GLP-1R CRE-luciferase, luminescence, 4-6 h; cells express a hypersensitive GLP-1R form; 0.007% of 380,000 active; Potency, µM (doses to about 45.6 µM), usual class: activators
HEK293 tox: cytotoxicity in counter-screen for GLP-1R inverse agonists | Potency, µM (top dose mostly 38.3 µM), usual class: inhibitors | 0.13% of 410,000 active | HEK293 cAMP-luciferase reporter cells, luminescence, 24 h;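 further: loss of luciferase light is scored as toxicity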
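To flag toxic compounds, the library was rerun on cells for 24 hr at 37 deg C and 5% CO2. Viability-linked luminescence was captured 12 min after adding luciferase detection reagent.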
BRCA1 expr act: activators of BRCA1 expression | MCF7-BRCA1-FFLuc reporter, luminescence, 48 h; response scale: scaled: vehicle 0%, 10 µM genistein 100% | Potency, µM (highest dose often 46.1 µM), hits mostly activators | 1.1% of 380,000 active | AID 624202; further: nearly all actives have a fitted effect of over 80% in size
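MCF7 cells carrying a BRCA1-firefly luciferase reporter (2000 cells/well, phenol-red free MEM) were attached for 2 h at 37 °C, then given compounds for 48 h. Luminescence was read 15 min after luciferase reagent; activity normalized to genistein (10 microM) and DMSO.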
Large screens that a line does not name were inactive. The call rests on the fitted dose curve; in most records, active means well fitted curve in the direction sought with a large enough effect; inconclusive means small, poorly fitted or top-dose-only effect, or another doubt; inactive means no such curve, though single readings can be large; an effect the other way counts as inactive or inconclusive.

C(=Nc1ccc(/C=C/c2ccnc3ccccc23)cc1)c1ccco1	none (no result: a7 integrin act, GLP1R inv ag, GLP-1R agonist, HEK293 tox)
CC(C)(C)NC(=O)CSc1nc2ccccc2n1-c1ccccc1	GLP1R inv ag 10µM
CC1=C(c2ccc(C)cc2)S(=O)(=O)NC1=NCCCN1CCN(c2ccc(F)cc2)CC1	GLP1R inv ag 11.2µM (no result: a7 integrin act, GLP-1R agonist, BRCA1 expr act)
CN(C)c1ccc(Nc2ccc([N+](=O)[O-])cn2)cc1	a7 integrin act inconclusive, HEK293 tox inconclusive, BRCA1 expr act 3.16µM
COc1cccc(NC(=O)Cn2c(=O)n(Cc3ccccc3)c(=O)c3c2c2cc(C)ccc2n3C)c1	none (no result: a7 integrin act)
CCc1ccc(CSc2nccn2-c2ccccc2)cc1	GLP1R inv ag 6.3µM
COc1ccc(C2=NC3(CCCCCC3)N(CC(=O)Nc3ccc(C)c(C)c3)C2=O)cc1	none (no result: a7 integrin act, GLP-1R agonist, BRCA1 expr act)
CCCSc1nsc(NC(=O)CC)n1	BRCA1 expr act inconclusive
COc1ccc(-c2csc(NC(=O)COC(=O)C3=COCCO3)n2)cc1	BRCA1 expr act 5.01µM
Cc1ccc(S(=O)(=O)c2c(Nc3cc(C)ccc3C)sc(C(=O)c3ccc4c(c3)OCO4)c2N)cc1	GLP1R inv ag inconclusive (no result: a7 integrin act, GLP-1R agonist, BRCA1 expr act)
Nc1cc(Cl)nc(N/N=C/c2ccccc2[N+](=O)[O-])n1	BRCA1 expr act 11.2µM
CCOC(=O)N1CCN(C(=O)c2ccc3c(c2)sc2nc(-c4ccccc4)cn23)CC1	BRCA1 expr act 10µM
CCOC(=O)c1ccc2[nH]c3c(c2c1)CCCCC3=O	BRCA1 expr act 4µM
Cc1ccc(N2C(=O)N(CC(=O)Nc3ccc([N+](=O)[O-])cc3)C(=O)C2C)cc1 (configuration not stated)	GLP1R inv ag 11.2µM
O=C(Nc1cc(Cl)cc(Cl)c1)C(c1ccccc1)N1CCCCC1 (configuration not stated)	GLP1R inv ag 2.2µM
CC1=CC(C)C(/C=N/N=C(N)N)C(C)C1 (configuration not stated)	GLP1R inv ag 8.91µM
O=C(O)c1ccc(-n2ncc3c2/C(=C\c2cccc([N+](=O)[O-])c2)CC3)cc1	none
COc1ccc(S(=O)(=O)N2CCc3ccccc32)cc1C(=O)Nc1cccnc1	GLP-1R agonist 10µM
CCS(=O)(=O)N1CCCC(C(=O)c2ccc(OC)cc2C)C1 (configuration not stated)	a7 integrin act 11.2µM
CCN(CC)C(=O)c1ccc2c(c1)N(Cc1ccc(C(F)(F)F)cc1)C(=O)c1ccccc1S2	GLP1R inv ag inconclusive (no result: a7 integrin act)
COc1ccc(Cl)cc1NC(=O)Cn1c(=O)n(-c2ccc(C)cc2)c(=O)c2ccc(C(=O)NCc3ccccc3Cl)cc21	none (no result: a7 integrin act)
OCc1ccc(N=Nc2ccccc2)cc1	BRCA1 expr act 3.16µM
O=C1N=C(N2CCOCC2)S/C1=C/c1ccc(-c2ccc(F)cc2)o1	none
NS(=O)(=O)c1ccc(NC(=O)c2ccc(CNS(=O)(=O)c3cc(C(F)(F)F)ccc3Cl)cc2)cc1	a7 integrin act 10µM, GLP1R inv ag inconclusive
CCOC(=O)c1cccc(NC(=O)c2ccc3c(Cl)c4c(nc3c2)CCC4)c1	BRCA1 expr act inconclusive (no result: a7 integrin act)
CCCCn1cnc2c(SCCc3ccccc3)nc(N)nc21	GLP1R inv ag inconclusive
CC1(C)Cc2nc3sc(C(=O)NCCCO)c(N)c3cc2CO1	BRCA1 expr act inconclusive
COc1cc(OC)cc(-c2noc(-c3csc([C@@H]4O[C@H](CO)[C@H](O)[C@H](O)[C@H]4O)n3)n2)c1	GLP1R inv ag inconclusive, HEK293 tox inconclusive (no result: a7 integrin act)
COC(=O)CSc1nc2cc3c(cc2cc1C#N)OCO3	BRCA1 expr act inconclusive
O=C(NCc1cccs1)c1ccc(N2CCCCC2)nc1	BRCA1 expr act 7.94µM
COc1ccc(NS(=O)(=O)c2cc(C)ccc2OC)cc1OC	none
Cc1ccc(NC(=O)NCc2nc3ccccc3n2C)cc1	a7 integrin act 4.47µM
CCOc1ccc(N(C)S(=O)(=O)c2ccc(C)c(C(=O)N3CCN(Cc4ccc5c(c4)OCO5)CC3)c2)cc1	GLP1R inv ag 11µM
COc1ccc(Cl)cc1NC(=O)CSc1nc2c(oc3ccccc32)c(=O)n1Cc1ccco1	none (no result: a7 integrin act, GLP-1R agonist)
COc1ccc(Oc2nccc(-c3ccccc3)c2C#N)cc1	BRCA1 expr act 5.01µM
CCOC(=O)c1cc(S(=O)(=O)N2CCN(c3ccc(C)cc3C)CC2)[nH]n1	none (no result: a7 integrin act)
CC(=O)Nc1c(C)nn(-c2ccccc2)c1N1CCC(C(=O)NCc2cccc(F)c2)CC1	none (no result: a7 integrin act, GLP-1R agonist, BRCA1 expr act)
CC(=O)c1ccc(N(C(=O)CNC(=O)c2ccco2)C(C(=O)NC2CCCC2)c2ccc(C)o2)cc1 (configuration not stated)	a7 integrin act 10µM
O=C(Nc1ccccc1F)c1ccc2ncsc2c1	BRCA1 expr act inconclusive
Nc1ccc(C(=O)N/N=C/c2cn(Cc3cccc(F)c3)c3ccccc23)cc1	GLP1R inv ag 5µM
COc1ccccc1CCNC(=O)c1ccc(-c2nc(CSc3ccc(C)cc3)c(C)o2)cc1	GLP1R inv ag 10µM (no result: a7 integrin act, GLP-1R agonist, BRCA1 expr act)
Fc1ccc(-c2ccnn2-c2ccccc2)cc1	a7 integrin act 4.5µM
Cc1ccc(-c2nnc(SCC(=O)NCc3ccccc3)o2)cc1	GLP1R inv ag inconclusive (no result: a7 integrin act, GLP-1R agonist, BRCA1 expr act)
CCN(CC)S(=O)(=O)c1ccc2c(c1)c(=O)c(C(=O)N1CCN(c3ccccc3OC)CC1)cn2C	none (no result: a7 integrin act)
CC(C)CCOc1ccc(C(=O)NCC(c2ccco2)N(C)C)cc1 (configuration not stated)	GLP1R inv ag 7.9µM
CCOC(=O)CCCC(=O)N1CCN(/[N+]([O-])=N/Oc2ccc([N+](=O)[O-])cc2[N+](=O)[O-])CC1	none (no result: a7 integrin act, GLP1R inv ag, GLP-1R agonist, HEK293 tox)
Cc1c(/C=N/NC(=O)CNc2ccccc2)c2ccccn2c1C(=O)c1ccc(Cl)cc1	GLP1R inv ag 5.62µM
Cn1c(CNc2nc3ccccc3n2C)nc2ccccc21	BRCA1 expr act 10µM
O=C(CN1C(=O)CC(c2ccccc2)Sc2ccccc21)Nc1cccc(Cl)c1 (configuration not stated)	none (no result: a7 integrin act)
CC(C)c1cc(C(=O)Nc2cc(Cl)ccc2O)no1	BRCA1 expr act inconclusive
COc1ccccc1OCCn1cc(C(=O)c2ccco2)c2ccccc21	GLP1R inv ag 13µM
CCCC1=Nc2cc(C(=O)NC3CCCCC3)ccc2Sc2ccc(C)cc21	GLP1R inv ag 0.794µM, HEK293 tox inconclusive (no result: a7 integrin act, GLP-1R agonist, BRCA1 expr act)
CCCCNC(=O)COC(=O)c1c2c(nc3ccccc13)/C(=C\c1cccs1)CC2	GLP1R inv ag 6.3µM
CC(C)C[C@H](CO)N(Cc1ccccc1)S(=O)(=O)N(Cc1ccccc1)[C@@H](CO)CC(C)C	GLP1R inv ag 5.6µM, HEK293 tox inconclusive
O=C(N/N=C\c1ccc(COc2ccc([N+](=O)[O-])cc2)o1)c1ccc(Cl)cc1	GLP1R inv ag inconclusive
CCc1nn(CC(=O)NC(C)C)c(=O)c2cc3cc(F)ccc3n12	none (no result: a7 integrin act, GLP-1R agonist, BRCA1 expr act)
O=C(NOCc1ccccc1)c1ccccc1	GLP1R inv ag inconclusive, BRCA1 expr act 1.3µM
O=[N+]([O-])c1ccc(O)c(/C=N/NC(=S)Nc2ccc(Cl)cc2Cl)c1	GLP1R inv ag 2µM
CCC[C@H]1CN(c2ccc(Br)cc2)C(=O)[C@@H]1CC(=O)Nc1ccc(OC)cc1	GLP1R inv ag 7.94µM
Cc1occc1C(=O)NNC(=O)C1CCCC1	none
